Source: PubChem BioAssay
FLuc counter: inhibits or activates purified firefly luciferase, miR-21 counter-screen. P08659. purified FLuc, Km substrates, luminescence inhibition. Potency, µM (series often up to 57.5 µM), without a hit: at the highest dose activity change, negative = inhibition, actives largely listed as inhibitors. actives 6.9% (n = 360,000);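 also: plate controls were vehicle for no effect and reference inhibitor for full effect; nearly all actives have a fitted effect of over 55% in size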
Target sequence (P08659 whole entry, looked up): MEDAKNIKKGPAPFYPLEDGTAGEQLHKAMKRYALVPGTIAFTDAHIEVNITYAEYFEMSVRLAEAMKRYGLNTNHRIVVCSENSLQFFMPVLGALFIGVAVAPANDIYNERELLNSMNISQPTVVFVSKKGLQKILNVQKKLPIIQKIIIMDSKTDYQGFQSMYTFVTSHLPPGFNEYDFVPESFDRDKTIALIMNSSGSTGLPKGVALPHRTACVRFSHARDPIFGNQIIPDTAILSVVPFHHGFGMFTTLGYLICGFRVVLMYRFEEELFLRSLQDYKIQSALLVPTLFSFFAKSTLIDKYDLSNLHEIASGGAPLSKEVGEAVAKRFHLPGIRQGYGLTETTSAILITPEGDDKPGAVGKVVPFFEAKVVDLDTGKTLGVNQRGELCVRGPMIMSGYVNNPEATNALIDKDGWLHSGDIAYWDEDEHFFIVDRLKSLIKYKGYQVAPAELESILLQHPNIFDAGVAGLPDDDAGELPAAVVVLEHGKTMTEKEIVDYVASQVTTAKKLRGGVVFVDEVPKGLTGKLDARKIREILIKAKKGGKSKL
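Purified P. pyralis luciferase (10nM final) with 10uM D-luciferin and 10uM ATP (Km levels) in 50mM Tris acetate pH 7.5, 10mM Mg acetate, 0.01% Tween-20, 0.05% BSA; qHTS 6-point titration, ~60 µM downward; luminescence read.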
Rab9 promoter act: activates the Rab9 promoter; AID 485297; Potency, µM (series often up to 9.22 µM), for inactives: top-dose activation, negative = inhibition, most hits filed as activators; actives 2.8% (n = 320,000); Huh7 Rab9 promoter-luciferase reporter, luminescence, 24 h; also: % of control where 0% means no effect; nearly all actives have a fitted effect of over 60% in size
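Luminescence read-out: Huh7 cells stably expressing Rab9-luciferase, treated 24 h with compound at 37 °C, then lysed with luciferase reagent for 10 min at ambient before reading.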
ELG1 genotox: genotoxicity induction in ELG1-luciferase HEK293T cells. HEK293T ELG1-luciferase reporter, luminescence, 16 h. Potency, µM (doses to about 46 µM), for inactives: at the top dose activity change, positive = activation, hits mostly activators. actives 1.3% (n = 330,000). AID 504466; also: % of control where 0% means no effect; nearly all actives have a fitted effect of over 60% in size
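Step 1: seed 2,000 HEK293T ELG1-luciferase cells per well. Step 2: add compound or DMSO, incubate 16 hr at 37 °C. Step 3: ONE-Glo, 30 min at room temperature, read luminescence.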
SMN2 splice up: increases expression of the SMN2 splice variant; HEK293 SMN2-luciferase splicing reporter, luminescence, 30-36 h; Potency, µM (highest dose often 46.1 µM), inactives show at the highest dose activity change, positive = activation, actives largely listed as activators; actives 2.8% (n = 210,000); also: % of control where 0% means no effect; nearly all actives have a fitted effect of over 55% in size
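HEK293 cells carry an SMN2 minigene-luciferase reporter in which exon 7 inclusion puts luciferase in frame. Cells were seeded at 2000 cells/well, attached for 10-12 hours, then exposed to compounds for 30-36 hours at 37C before ONE-Glo luminescence.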
NPC1 prom act: activates the NPC1 promoter; actives 2.4% (n = 320,000); Potency, µM (top dose mostly 9.22 µM), without a hit: at the top dose activation, hits mostly activators; Huh7 NPC1 promoter luciferase reporter, 24 h; also: % of control where 0% means no effect; nearly all actives have a fitted effect of over 60% in size
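Luminescence from an NPC1 promoter-driven luciferase reporter in stably transfected Huh7 cells was measured after 24 h compound treatment at 37 °C, followed by 10 min ambient incubation with luciferase detection reagent.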
The depositor's hits bear a star; ? = inconclusive; nt = no result shown; [ ] = another dose, or the depositor's remark. An excerpt weighted towards active compounds, which were near 7.4% of everything screened. Calls follow the shape of the dose curve; as a rule, active = well fitted curve in the direction sought with a large enough effect; inconclusive = small, poorly fitted or top-dose-only effect, or another doubt; inactive = no such curve, though single readings can be large; an effect the other way counts as inactive or inconclusive. Potency is read from the fitted curve at half-maximal effect.

SMILES | FLuc counter | Rab9 promoter act | ELG1 genotox | SMN2 splice up | NPC1 prom act
Cc1cc(C)cc(NC(=O)C(Cc2ccccc2)N2Cc3ccccc3C2=O)c1 (configuration not stated) | -9% | nt | nt | nt | nt
Cc1ccc2nc(N3CCN(C(=O)C4COc5ccccc5O4)CC3)sc2c1 (configuration not stated) | 8.5µM* | nt | nt | nt | nt
COCCNC(=O)c1cccc(OC2CCN(Cc3ccc(Cl)c(F)c3)CC2)c1 | 0% | -8% | -8% | nt | -4%
Cc1ccc(Nc2ncnc(N)n2)cc1C | nt | 7% | 17% | nt | 6%
O=c1c2ccccc2nc2oc3ccccc3n12 | 7.6µM* | 1.6µM* | 10µM* | nt | 1.6µM*
CC(C)=C(NC(=O)c1ccccc1)C(=O)Nc1ccc(C(=O)O)cc1 | 3% | -3% | -2% | nt | 0%
Cn1c(N)c(C(=O)Nc2cccc(Cl)c2)c(=O)n(C)c1=O | 5.4µM* | 6% | 8% | nt | 2%
CC(C)Cc1nn2c(=O)cc(COC(=O)c3cccc(NC(=O)c4cccs4)c3)nc2s1 | -1% | nt | nt | nt | nt
COc1ccc(C(CC(=O)c2ccccc2)S(=O)(=O)c2ccc(C)cc2)cc1 (configuration not stated) | 0.76µM* | 4µM* | ? | ? | 2.2µM*
c1ccc(CNc2ccc3c(c2)ncn3C2CCCCC2)nc1 | 13µM* | ? | 11% | 28% | ?
CCCc1cc(=O)[nH]c2nnc(SCC(=O)Nc3ccc(C(C)=O)cc3)n12 | 1% | 1% | 1% | nt | -3%
CN1CCN(C(=O)c2ccc(COc3cc(Cl)ccc3Cl)o2)CC1 | -3% | -4% | 6% | nt | -1%
CCOc1ccc(/C=N/N(C)c2ccccc2)cc1OC | 4.8µM* | 3.2µM* | 4.6µM* | 25µM* | ?
O=C(NCc1ccccc1)c1cnc2sc(N3CCCC3)nn2c1=O | -3% | nt | nt | nt | nt
O=C1NC[C@@H](c2ccccc2)OC(=O)[C@H](Cc2ccc(F)cc2)C/C=C\C[C@@H]1CC(=O)N(CCO)Cc1ccccc1 | nt | nt | -7% | nt | nt
CSc1cccc(-n2cc(-c3ccc4c(c3)OCO4)[nH]c2=O)c1 | 21µM* | ? | ? | ? | 5%
C=CCc1cccc2cc(-c3nc4ccc(C)cc4[nH]3)c(=O)oc12 | -17% | nt | nt | nt | nt
COc1ccc2nc(C)cc(SCC(=O)NNC(=O)COc3ccccc3)c2c1 | -3% | -3% | -4% | -7% | 0%
Cc1ccc(CN(C(=O)c2ccccc2)c2ccccn2)o1 | -11% | nt | nt | nt | nt
Cc1noc(C(=O)Nc2ccc3c(c2)OCO3)c1Cl | 19µM* | 4µM* | ? | ? | ?
O=C(O)CSc1c2c(nc3cc(C(=O)Nc4cccc(C(F)(F)F)c4)ccc13)CCC2 | 27µM* | -3% | 0% | nt | -1%
CCC(=O)N1c2ccc(S(=O)(=O)CCC(=O)N3CCN(c4ccc(F)cc4)CC3)cc2CC1C (configuration not stated) | 2% | nt | nt | 2% | nt
Cc1cc(Cn2nc(C(=O)NCc3cccc(Br)c3)cc2-c2ccccc2)on1 | 1% | -1% | -6% | nt | 2%
COc1ccccc1C(=O)Oc1ccc(C(C)(C)C)cc1 | 6µM* | 4% | 4% | -30% | -1%
CC(C)(C)NC(=O)NC(=O)CN1CCN(S(=O)(=O)c2ccc3c(c2)OCCO3)CC1 | -1% | -6% | 0% | nt | 2%
SMILES | FLuc counter | Rab9 promoter act | ELG1 genotox | SMN2 splice up | NPC1 prom act
COc1ccc(C)cc1NC(=O)Nc1ccc2c(c1)CCC2 | 9.5µM* | 0% | 3% | nt | 2%
Cc1cc(Cl)ccc1OCC(=O)N1CCN(c2ncccn2)CC1 | -1% | -10% | -3% | -18% | 2%
Cc1ccc(C)c(S(=O)(=O)N2CCC(c3nc4c(nnn4Cc4ccc5c(c4)OCCO5)c(=O)[nH]3)CC2)c1 | 0% | -1% | -6% | nt | -5%
CCOc1ccc(C(=O)/C=C/c2ccccc2C(F)(F)F)cc1 | 5.4µM* | 10% | 1% | -11% | 14%
CC(C)Oc1ccc(C(=O)OCC(=O)NC2CCCCCC2)cc1 | -1% | 2% | -1% | nt | -5%
COc1ccc(NC(=O)Nc2ccccc2SC)c(OC)c1 | -4% | -2% | 10% | 5% | 6%
CCOc1cccc(/C=N/NC(=S)Nc2ccccc2[N+](=O)[O-])c1O | ? | 1% | 0.37µM* | -81% | 5%
O=[N+]([O-])c1ccccc1N/N=C/c1ccc2c(c1)OCO2 | 0.48µM* | 0.32µM* | 2.9µM* | 2.8µM* | 0.5µM*
O=C(CSc1n[nH]c(-c2ccccc2)n1)NCc1cccc(C(=O)O)c1 | ? | -1% | 0% | nt | -4%
COc1ccc2c(c1)O[C@@]1(CCCC[C@@H]1C)CC2=O | 8% | -3% | 29% | nt | -5%
Cc1nc2ccccc2n1C(=O)N(C)C | 4% | 5% | -1% | 4% | -2%
COc1cccc(/C=C2/SC(=O)N(C)C2=O)c1OCc1ccc(C(=O)O)cc1 | -3% | -1% | 11% | nt | -1%
Cc1cccc(NC(=S)NCc2ccc3c(c2)OCO3)c1 | -1% | -9% | 1% | 25% | -2%
Clc1ccccc1CN1CCN(/N=C/C=C/c2ccco2)CC1 | 24µM* | ? | 7% | nt | 27%
O=C(Nc1ccc(-n2cnnn2)cc1)c1cccc(S(=O)(=O)N2CCCC2)c1 | 5% | -5% | -1% | nt | 2%
CCCC(=O)Nc1ccc2oc(-c3cncc(Br)c3)nc2c1 | ? | 1.3µM* | 9.2µM* | 4.5µM* | 1.6µM*
Cn1c(=O)cc(OCCCC(=O)NCc2ccco2)c2ccccc21 | -2% | -4% | 18µM* | 10µM* | -8%
CCOc1ccc(CNC(=O)c2cnc3sc(N4CCOCC4)nn3c2=O)cc1OC | -4% | nt | nt | nt | nt
CCOC(=O)C1(CCc2ccccc2)CCN(C2Cc3ccccc3C2)CC1 | 15µM* | ? | -21% | nt | ?
CC1(C)NC(=O)N(CCCOc2ccc(Br)cc2Cl)C1=O | 11µM* | ? | 15µM* | ? | 2.8µM*
Cc1cc(C(=O)Nc2nc(C)c(C(=O)N(C)C)s2)ccc1[N+](=O)[O-] | 4.3µM* | 0.45µM* | 2.6µM* | 1.8µM* | 0.35µM*
C/C(=N/N=C(\C)c1ccccc1O)c1ccccc1O | ? | 15% | ? | nt | ?
COc1ccc(-c2csc3nc[nH]c(=O)c23)cc1OC | -3% | 7%[1.84 µM] | 0% | nt | -1%
Cc1cccnc1NC(=S)NC(=O)/C=C/c1ccco1 | ? | ? | ? | 13% | 3%
COc1ccc(-c2noc(-c3ccc4c(c3)OCO4)n2)cc1 | 0.95µM* | 1.1µM* | ? | 8.9µM* | 0.79µM*
